Measured values as given in PubChem BioAssay (NCI).
The panel holds about 83,000 compounds, 20% with a hit somewhere; the sample as a whole holds those more often.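 Step 1: grow cells in 96-well plates. Step 2: add test compound at a single concentration. Step 3: incubate 48 h. Step 4: record percent growth.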 Calls of active or inactive are those of the source. Rule for the calls: active = growth percent below 10; inactive = the rest.

Legend:
Assay in all cases: NCI-60 one-dose screen, 48 h (100 = growth as untreated, 0 = no growth, -100 = all killed)
Settings in all cases: 10 µM unless noted
NCI-H23 lung = system: NCI-H23 lung
NCI-H226 lung = system: NCI-H226 lung
NCI-H322M lung = system: NCI-H322M lung
HOP-62 NSCLC = system: HOP-62 NSCLC
NCI-H460 lung = system: NCI-H460 lung
HOP-92 NSCLC = system: HOP-92 NSCLC
NCI-H522 lung = system: NCI-H522 lung
A549/ATCC NSCLC = system: A549/ATCC NSCLC
786-0 renal = system: 786-0 renal
COLO 205 colon = system: COLO 205 colon

Measured: growth

CC1(C)NCCC[C@]2(C)[C@H]3CC(=O)[C@H]4[C@@H]5C[C@](C)(CO)CC[C@]5(C)CC[C@@]4(C)[C@]3(C)CC[C@@H]12
inactive: NCI-H23 lung 104% | NCI-H226 lung 97.9% | NCI-H322M lung 98.2% | HOP-62 NSCLC 92.4% | NCI-H460 lung 99.6% | HOP-92 NSCLC 84% | NCI-H522 lung 101% | A549/ATCC NSCLC 92% | 786-0 renal 94% | COLO 205 colon 94.2%

COc1cccc(-c2nc3occn3c2-c2ccnc(NCCNS(=O)(=O)c3ccc(C(F)(F)F)cc3)n2)c1
inactive: NCI-H23 lung 98.2% | NCI-H226 lung 75.8% | NCI-H322M lung 98.9% | HOP-62 NSCLC 119% | NCI-H460 lung 88% | HOP-92 NSCLC 95.9% | NCI-H522 lung 86.6% | A549/ATCC NSCLC 87.9% | 786-0 renal 79.5% | COLO 205 colon 77.7%

COc1cc(NC(C)CCCNC(=O)CCC(=O)NCCCNCCCCCCCCCCNCCCNC(=O)CCC(=O)NCCCC(C)Nc2cc(OC)cc3cccnc23)c2ncccc2c1 (stereo not given)
inactive: NCI-H23 lung 63.4% [8 µM] | NCI-H226 lung 58.6% [8 µM] | NCI-H322M lung 32.1% [8 µM] | HOP-62 NSCLC 101% [8 µM] | NCI-H460 lung 81% [8 µM] | HOP-92 NSCLC 59% [8 µM] | NCI-H522 lung 57.1% [8 µM] | A549/ATCC NSCLC 63.7% [8 µM] | 786-0 renal 92.5% [8 µM] | COLO 205 colon 26.7% [8 µM]

C=C(C)[C@@H]1CC[C@]2(C(=O)N[C@@H](Cc3ccccc3)C(=O)OC)CC[C@]3(C)[C@H](CC[C@@H]4[C@@]5(C)CCC(=O)C(C)(C)[C@@H]5CC[C@]43C)[C@@H]12
inactive: NCI-H23 lung 86.7% | NCI-H226 lung 94.6% | NCI-H322M lung 93.4% | HOP-62 NSCLC 94% | NCI-H460 lung 81.3% | HOP-92 NSCLC 57.6% | NCI-H522 lung 79.7% | A549/ATCC NSCLC 79% | 786-0 renal 85.8% | COLO 205 colon 94.5%

COc1cc(/C=N/NC(=O)c2cnn3c2NC(c2ccccc2)C3)ccc1Oc1ccccc1 (stereo not given)
inactive: NCI-H23 lung 43.8% | NCI-H226 lung 54.1% | NCI-H322M lung 30.8% | HOP-62 NSCLC 22.3% | HOP-92 NSCLC 26.1% | NCI-H522 lung 13.8% | A549/ATCC NSCLC 25.5% | 786-0 renal 25.5% | COLO 205 colon 24.9%
active: NCI-H460 lung 7.15%

O=C1Nc2cc(-c3ccc(NC(=O)C4CC4)cc3)ccc2/C1=C/c1ccc[nH]1
inactive: NCI-H23 lung 61.3% | NCI-H226 lung 101% | NCI-H322M lung 86.2% | HOP-62 NSCLC 104% | NCI-H460 lung 61.4% | HOP-92 NSCLC 129% | NCI-H522 lung 92.5% | A549/ATCC NSCLC 107% | 786-0 renal 105% | COLO 205 colon 117%

COc1ccc(-c2cnc3c(-c4cccc5ncccc45)cnn3c2)cc1
active: NCI-H226 lung 0.736% | HOP-62 NSCLC 4.66%
inactive: NCI-H23 lung 50% | NCI-H322M lung 42.7% | NCI-H460 lung 33.9% | HOP-92 NSCLC 24.9% | NCI-H522 lung 32.8% | A549/ATCC NSCLC 27.2% | 786-0 renal 18.3% | COLO 205 colon 88.5%

Cc1ccc(S(=O)(=O)NNC(=O)/C(=C\c2ccc(Cl)cc2)c2nc3ccccc3s2)cc1
inactive: NCI-H23 lung 96.4% | NCI-H226 lung 81.2% | NCI-H322M lung 92.7% | HOP-62 NSCLC 109% | NCI-H460 lung 86% | HOP-92 NSCLC 87.3% | NCI-H522 lung 91.7% | A549/ATCC NSCLC 91.9% | 786-0 renal 99.5% | COLO 205 colon 117%

O=Cc1cc2ccccc2nc1Oc1ccc(C(F)(F)F)cc1
inactive: NCI-H23 lung 85.3% | NCI-H226 lung 76.9% | NCI-H322M lung 94.9% | HOP-62 NSCLC 80.9% | NCI-H460 lung 98.8% | HOP-92 NSCLC 52.8% | NCI-H522 lung 85.4% | A549/ATCC NSCLC 98.4% | 786-0 renal 101% | COLO 205 colon 83.6%

Cc1ccccc1NS(=O)(=O)c1cccc(C(=O)Nc2ccc(Br)cc2)c1
inactive: NCI-H23 lung 18.5% [25 µM] | NCI-H226 lung 29.1% [25 µM] | NCI-H322M lung 64.2% [25 µM] | HOP-62 NSCLC 80.7% [25 µM] | NCI-H460 lung 35.8% [25 µM] | HOP-92 NSCLC 21.1% [25 µM] | NCI-H522 lung 39.6% [25 µM] | A549/ATCC NSCLC 38.1% [25 µM] | 786-0 renal 53.6% [25 µM] | COLO 205 colon 52.4% [25 µM]

S=c1cc(S)c2cc(Br)ccc2[nH]1
inactive: NCI-H23 lung 81.5% | NCI-H226 lung 83.9% | NCI-H322M lung 91.1% | HOP-62 NSCLC 85.9% | NCI-H460 lung 99.4% | HOP-92 NSCLC 88.5% | NCI-H522 lung 68.1% | A549/ATCC NSCLC 89.5% | 786-0 renal 104% | COLO 205 colon 98.8%

O=C(NCCc1ccccc1)Nc1ccc2cc3ccc(NC(=O)NCCc4ccccc4)cc3nc2c1
inactive: NCI-H23 lung 10.3% | NCI-H226 lung 88.7% | NCI-H322M lung 19.2% | HOP-62 NSCLC 39.4% | NCI-H460 lung 16.8% | HOP-92 NSCLC 68.1% | A549/ATCC NSCLC 73.8% | 786-0 renal 38.4% | COLO 205 colon 10.8%
active: NCI-H522 lung -10.8%

O=C(Cn1c[n+](CC(=O)c2ccc(-c3ccccc3)cc2)c2ccccc21)Nc1cccc2cccnc12
active: HOP-92 NSCLC -4.57% | NCI-H522 lung 2.6% | COLO 205 colon -61.8%
inactive: NCI-H23 lung 23.8% | NCI-H226 lung 50.4% | NCI-H322M lung 77.2% | HOP-62 NSCLC 43.2% | NCI-H460 lung 28.7% | A549/ATCC NSCLC 59.9% | 786-0 renal 44.4%

C[C@H](c1nc2ccc(N)cc2[nH]1)[C@H]1CC[C@H]2[C@@H]3CCC4=CC(=O)CC[C@]4(C)[C@H]3CC[C@]12C
inactive: NCI-H23 lung 85.8% | NCI-H226 lung 91% | NCI-H322M lung 91.7% | HOP-62 NSCLC 96.2% | NCI-H460 lung 97.1% | HOP-92 NSCLC 43.9% | NCI-H522 lung 84.3% | A549/ATCC NSCLC 96.7% | 786-0 renal 59.4% | COLO 205 colon 81.4%

COc1cc(F)c(/C=C/c2cc(/C=C/c3cc(OC)c(OC)cc3F)on2)cc1OC
inactive: NCI-H23 lung 79.4% | NCI-H226 lung 56.8% | NCI-H322M lung 96% | HOP-62 NSCLC 107% | NCI-H460 lung 72.1% | HOP-92 NSCLC 88.4% | NCI-H522 lung 62.3% | A549/ATCC NSCLC 81.3% | 786-0 renal 87.3% | COLO 205 colon 80%

COC(=O)/C=C1\S/C(=N\NC(=O)c2cc3ccc2/C=C\c2ccc(cc2)/C=C\3)N(c2ccccc2)C1=O
inactive: NCI-H23 lung 40.4% | NCI-H226 lung 73.8% | NCI-H322M lung 68.5% | NCI-H460 lung 60.7% | HOP-92 NSCLC 75.3% | NCI-H522 lung 41.5% | A549/ATCC NSCLC 69.1% | COLO 205 colon 47.7%
active: HOP-62 NSCLC 3% | 786-0 renal -0.285%

CC1=CCC(OC(=O)C(C)(O)CCC(O)(C(=O)OC2(C)C=CC(O)(C(C)C)CC2)C(C)C)(C(C)C)CC1 (stereo not given)
inactive: NCI-H23 lung 108% | NCI-H226 lung 106% | NCI-H322M lung 99.1% | HOP-62 NSCLC 99.8% | NCI-H460 lung 111% | HOP-92 NSCLC 109% | NCI-H522 lung 93.7% | A549/ATCC NSCLC 101% | 786-0 renal 100% | COLO 205 colon 116%

Cc1cnc(C(=O)Nc2nc3ccc(S(=O)(=O)Nc4ccc(C(C)(C)C)cc4)cc3[nH]2)cn1
inactive: NCI-H23 lung 37.4% | NCI-H226 lung 31.3% | NCI-H322M lung 41.6% | HOP-62 NSCLC 42.5% | HOP-92 NSCLC 37.4% | NCI-H522 lung 24.4% | A549/ATCC NSCLC 21.6% | 786-0 renal 22.7%
active: NCI-H460 lung 1.67% | COLO 205 colon 6.64%

COc1ccc(-c2nc([C@@H](C)Sc3nc(N)cc(N)n3)c(C)s2)cc1OCCN1CCOCC1
inactive: NCI-H23 lung 103% | NCI-H226 lung 95.7% | NCI-H322M lung 109% | HOP-62 NSCLC 94.5% | NCI-H460 lung 110% | HOP-92 NSCLC 95.3% | NCI-H522 lung 87% | A549/ATCC NSCLC 96.2% | 786-0 renal 104% | COLO 205 colon 116%

CC(=O)[C@H]1CCC/C=C/[C@@H]2C[C@H](O)C[C@H]2[C@H](O)/C=C/C(=O)O1
active: NCI-H23 lung -5.21% | NCI-H226 lung -57.6% | NCI-H460 lung 6.67% | NCI-H522 lung -41.2% | 786-0 renal -48.3% | COLO 205 colon -94.8%
inactive: NCI-H322M lung 29% | HOP-62 NSCLC 25.4% | HOP-92 NSCLC 22.9% | A549/ATCC NSCLC 20.5%

COc1cc(/C=C\c2cc(/C=C\c3ccc(O)c(OC)c3)n(C(=O)COc3ccccc3)n2)ccc1O
active: NCI-H23 lung 1.6% | NCI-H226 lung 9.96% | HOP-62 NSCLC 8.39% | NCI-H460 lung 7.6% | NCI-H522 lung -39.3% | A549/ATCC NSCLC 8.68% | 786-0 renal 1.27%
inactive: NCI-H322M lung 30.8% | HOP-92 NSCLC 14.4% | COLO 205 colon 79.3%

CCc1ccc(-c2cn3ccnc3c(-c3ccc4ncn(Cc5ccccc5)c4c3)n2)cc1
inactive: NCI-H23 lung 77% | NCI-H226 lung 98.5% | NCI-H322M lung 99.1% | HOP-62 NSCLC 82.1% | NCI-H460 lung 58% | HOP-92 NSCLC 63.9% | NCI-H522 lung 54.1% | A549/ATCC NSCLC 54.6% | 786-0 renal 61.9% | COLO 205 colon 65.8%

CCCCCN1C=C/C(=C\C(=O)N(C)c2ccccc2Br)c2ccccc21
inactive: NCI-H23 lung 77.8% | NCI-H226 lung 89.8% | NCI-H322M lung 108% | HOP-62 NSCLC 95.3% | NCI-H460 lung 101% | HOP-92 NSCLC 94.7% | NCI-H522 lung 78.2% | A549/ATCC NSCLC 90.9% | 786-0 renal 94.1% | COLO 205 colon 105%

CN(CCN(C)c1ccc(C(=N)N)cc1)c1ccc(C(=N)N)cc1
inactive: NCI-H23 lung 86.3% | NCI-H226 lung 84% | NCI-H322M lung 93.1% | HOP-62 NSCLC 102% | NCI-H460 lung 92% | HOP-92 NSCLC 35% | NCI-H522 lung 92.4% | A549/ATCC NSCLC 103% | 786-0 renal 107% | COLO 205 colon 134%

O=C1c2cccc3c(-c4ccc5c(c4)ncn5C4CCCCC4)ccc(c23)C(=O)N1CCO
inactive: NCI-H23 lung 78.6% | NCI-H226 lung 77% | NCI-H322M lung 91.8% | HOP-62 NSCLC 81.9% | NCI-H460 lung 94.1% | HOP-92 NSCLC 51.1% | NCI-H522 lung 73.7% | A549/ATCC NSCLC 95.6% | 786-0 renal 95.4% | COLO 205 colon 108%
